# Measurements as given in the supplement of paper PMC10338343.
# ± gives the standard deviation.
# How the values were obtained:
# [1] = system: MILI (PIWIL2) piRISC loaded with piRNA #1 (26 nt); assay: pre-steady-state target cleavage rate (min^-1); guide: piRNA #1 5'p-UGAGGUAGUAGGUUGUAUAGUAUCCA; higher = faster piRNA-guided slicing of the target; conditions: auxiliary factor: 500 nM mouse GTSF1;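 also: 1 nM active piRISC with 0.1 nM target library at 33 °C single turnover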
# In short: (§1)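 In HEPES–potassium acetate buffer at 33 °C, […] transcribed, DNA-blocked target RNA library was mixed with 1 nM active affinity-purified piRISC carrying one synthetic guide, with or without 500 nM GTSF1 partner protein, for 0–8 or 0–960 min. Uncleaved targets were sequenced and normalised to depth and to weakly complementary targets; three trials were pooled and k3 was capped at 0.0001 min^-1. The pre-steady-state cleavage rate followed from a burst-and-steady-state fit.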
# [2] = system: EfPiwi piRISC loaded with piRNA #1 (26 nt); assay: pre-steady-state target cleavage rate (min^-1); auxiliary factor: 500 nM Ephydatia muelleri Gtsf1; guide: piRNA #1 5'p-UGAGGUAGUAGGUUGUAUAGUAUCCA; MIWI and MILI are mouse PIWI proteins and EfPiwi is from a freshwater sponge; tags in brackets are library labels; higher = faster piRNA-guided slicing of the target
# In short: as §1
Sequence,pre-steady-state target cleavage rate [1],pre-steady-state target cleavage rate [2]
GGAGUGGAUACUAAACAACCAACUACCUCA,0.007 ± 0.0021,0.0031 ± 0.0017
GGAGACGAUACUUAACAACCUACUACCUCA,0.134 ± 0.013,0.00683 ± 0.0038
GGAGACCUAACUAUACAACCUACUACGUGA,0.0518 ± 0.018,0.0069 ± 0.0046
GGAGACGAUUCUAUACAACCUACUACCUCA,0.209 ± 0.013,0.0774 ± 0.03
GGAGAGGAUACUAUACACCCUACUACCUCA,0.122 ± 0.015,0.0114 ± 0.0053
GGAGAGGGUACUAUACAACCUACUACCUCA,0.145 ± 0.013,0.0162 ± 0.0072
GGAGACCUAUGAUUACAACCUACUACCUCU [g2:g17:cont:t1U],0.00674 ± 0.0025,0.732 ± 0.29
GGAGACGAUACUAUACAAGCUACUACGUCA,0.205 ± 0.032,0.00352 ± 0.0014
GGAGACCUUACUAUACAACCUACUACCUUA,0.174 ± 0.019,0.0898 ± 0.034
GGAGACCUAUCUAAACAACCUACUACCUCA,0.0794 ± 0.014,0.00381 ± 0.0037
GGAGAGGAUACUAUACAACCUACGACCUCA,0.1 ± 0.013,0.00309 ± 0.0016
GGAGACCAUACUAUUCAACCUACUAGCUCA,0.11 ± 0.019,0.00459 ± 0.0044
GGAGACCAUACUAGUACAACCUACUACCUCA,0.089 ± 0.011,0.00796 ± 0.0044
GGAGAGGAUACUAUACAACCAACUACCUCA,0.00747 ± 0.0023,0.00561 ± 0.002
GGAGACCUAUCUAUACUACCUACUACCUCA,0.0815 ± 0.01,0.00437 ± 0.0031
GGAGAGGAUACUAUACAACCUACUACCCCA,0.119 ± 0.02,0.00713 ± 0.0022
GGAGACCAUACUAUACAACCUACUACCACA,0.231 ± 0.029,0.00574 ± 0.002
GGAGUGGAUACUAUAGAACCUACUACCUGA,0.0453 ± 0.0088,0.00222 ± 0.0011
GGAGAGGAUACUAUAUCAACCUACUACCUCA,0.107 ± 0.0098,0.0145 ± 0.0066
GGAGUGGAUACUAUACAACCUUCUACCUCA,0.00895 ± 0.002,0.0116 ± 0.0048

Sequence,pre-steady-state target cleavage rate [1],pre-steady-state target cleavage rate [2]
GGAGACGUUACUAUACAACCUACUACCUCA,0.186 ± 0.014,0.0209 ± 0.0092
GGAGACCAUACUAUACAACCUACUUCGUCA,0.112 ± 0.029,0.00491 ± 0.0039
GGAGAGGAUCACUAUACAACCUACUACCUCA,0.086 ± 0.019,0.00867 ± 0.0051
GGAGAGCAUACUAUACAACCUAGUACCUCA,0.0618 ± 0.013,0.00276 ± 0.0014
GGAGAGGAAACUAUACAACGUACUACCUCA,0.0138 ± 0.0051,0.00339 ± 0.0016
GGAGACGAUACUAAACAACCUACUACCUCA,0.207 ± 0.016,0.0292 ± 0.012
GGAGACGAUACUAUACAACCUACUACUCA,0.125 ± 0.019,0.00549 ± 0.0025
GGAGACCUACCUAUACAACCUACUACCUCA,0.117 ± 0.026,0.0239 ± 0.012
GGAGACCUUACUAUACAUCCUACUACCUCA,0.292 ± 0.024,0.00607 ± 0.0029
GGAGAGCAUAGUAUACAACCUACUACCUCA,0.0921 ± 0.0087,0.0077 ± 0.0045
GGAGAGGAUACUAUACAACCUACUACCUCC [g2:g25:cont:t1C],0.146 ± 0.013,0.12 ± 0.046
GGAGUGGUUACUAUACAACCUACUACCACA,0.0961 ± 0.0098,0.00384 ± 0.0022
GGAGUGGAUACUAUACAACCGACUACCUCA,0.00279 ± 0.0026,0.00469 ± 0.0016
GGAGAGGAAACUAUACAACCUUCUACCUCA,0.00762 ± 0.006,0.00297 ± 0.0027
GGAGACGAUGCUAUACAACCUACUACCUCA,0.194 ± 0.021,0.00734 ± 0.0042
GGAGACGAUACUAAACAACCUAGUACCUCA,0.049 ± 0.0087,0.00281 ± 0.0023
GGAGACCAUACUAUACAGCCUACUACCUCA,0.157 ± 0.02,0.16 ± 0.053
GGAGACCUAACUAUACAACCUACUACCUAA,0.0853 ± 0.015,0.0641 ± 0.025
GGAGACCAAUGUAUACAACCUACUACCUCA,0.0592 ± 0.01,0.0133 ± 0.0056
GGAGAGCAUACUAUACAACCUACUAGCUCA,0.0696 ± 0.016,0.00355 ± 0.0022

Sequence,pre-steady-state target cleavage rate [1],pre-steady-state target cleavage rate [2]
GGAGAGGAUACUAUACAACCUACUACCUCG [g2:g25:cont:t1G],0.175 ± 0.015,0.143 ± 0.048
GGAGACCAUACUAUACUACCUAGUACCUCA,0.0453 ± 0.0095,0.00377 ± 0.0033
GGAGUGGAUACUAUACAACCUCCUACCUCA,0.0339 ± 0.0035,0.0053 ± 0.0019
GGAGUGGAUACAUACAACCUACUACCUCA,0.131 ± 0.011,0.131 ± 0.048
GGAGACCAUACUAUACAACCAACUUCCUCA,0.00585 ± 0.003,0.00509 ± 0.0046
GGAGACGAUACUAAACAACCUUCUACCUCA,0.00978 ± 0.003,0.00427 ± 0.004
GGAGAGGAUACUAUAGAUCCUACUACCUCA,0.242 ± 0.024,0.00654 ± 0.0034
GGAGACCAUACUAUACAACCUACUACUCUCA,0.331 ± 0.028,0.00773 ± 0.0036
GGAGAGGAUACAAUACAACCUACUUCCUCA,0.0281 ± 0.0083,0.00257 ± 0.002
GGAGUGGAUACUAUACAACCUAACUACCUCA,0.0255 ± 0.0041,0.00456 ± 0.0023
GGAGACCAUACUAUACAACCUUCUACCACA,0.00753 ± 0.0037,0.00301 ± 0.0027
GGAGACCUAUGUGAUACAACCUACUACCUCA,0.0354 ± 0.0073,0.0129 ± 0.0064
GGAGACGAUACUAUACAACUCUACUACCUCA,0.00377 ± 0.0022,0.00452 ± 0.0031
GGAGACGAAACUAUACAACCUACUACCUGA,0.149 ± 0.039,0.00491 ± 0.0026
GGAGACCUUACUAUACAACCUAGUACCUCA,0.0616 ± 0.011,0.00384 ± 0.0019
GGAGUGGAUAGCUAUACAACCUACUACCUCA,0.0528 ± 0.0074,0.00584 ± 0.0033
GGAGACCUAUGAUCACAACCUACUACCUCA,0.00534 ± 0.0024,0.00429 ± 0.0038
GGAGAGGAUACUAUACAACCUAAUACCUCA,0.0575 ± 0.01,0.00595 ± 0.0025
GGAGACCUAACUAUACAAACUACUACCUCA,0.248 ± 0.025,0.0044 ± 0.0038
